Data on 16 compounds can be found in ChEMBL document CHEMBL5598561, “ASAP - In vitro binding kinetics” (2024).

Structures are written as SMILES.

In this assay the target is Nonstructural protein 3 (Zika virus) (UniProt A0A024AXB9).
Chain of Nonstructural protein 3 (Zika virus) (A0A024AXB9 as listed by the source): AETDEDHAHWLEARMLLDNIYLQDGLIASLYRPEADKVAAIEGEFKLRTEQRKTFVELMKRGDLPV

By pKD is commonly meant −log10 of the KD, conventionally taken in molar units. The low end stands for a large KD, the high end for a small KD. The compound `O=C(Nc1ccc2c(c1)CNC2)c1cc(Br)cc2c1OCO2` gave a pKD (PRVABC59, Concentration 10.0 uM, Immobilization level 10000.0 pg/mm2, Rmax 23.0 pg/mm2, ka 221801.012 M-1s-1, kd 2.02 1/s) of 5.04; a negative-log KD (pKD) (PRVABC59, Concentration 10.0 uM, Immobilization level 12000.0 pg/mm2, Rmax 42.0 pg/mm2, ka 116147.62 M-1s-1, kd 1.164 1/s) of 5; a pKD (PRVABC59, Concentration 10.0 uM, Immobilization level 13000.0 pg/mm2, Rmax 30.0 pg/mm2, ka 164731.302 M-1s-1, kd 1.67 1/s) of 4.99.

On to `CCc1cc(Cl)cc(C(=O)Nc2ccc3c(c2)CNC3)c1`, for which the pKD (PRVABC59, Concentration 10.0 uM, Immobilization level 10000.0 pg/mm2, Rmax 7.0 pg/mm2, ka 456970.038 M-1s-1, kd 1.322 1/s) was found to be 5.54; the pKD (PRVABC59, Concentration 10.0 uM, Immobilization level 12000.0 pg/mm2, Rmax 55.0 pg/mm2, ka 33985.237 M-1s-1, kd 0.743 1/s) was 4.66; the pKD (PRVABC59, Concentration 10.0 uM, Immobilization level 13000.0 pg/mm2, Rmax 17.0 pg/mm2, ka 179212.289 M-1s-1, kd 1.129 1/s) worked out at 5.2.

Take `O=C(Nc1ccc2c(c1)CNC2)c1cccc2[nH]ncc12`: the pKD is, setting by setting: (PRVABC59, Concentration 10.0 uM, Immobilization level 10000.0 pg/mm2, Rmax 19.0 pg/mm2, ka 1068955.381 M-1s-1, kd 0.689 1/s) 6.19; (PRVABC59, Concentration 10.0 uM, Immobilization level 12000.0 pg/mm2, Rmax 37.0 pg/mm2, ka 703955.922 M-1s-1, kd 0.285 1/s) 6.39; (PRVABC59, Concentration 10.0 uM, Immobilization level 13000.0 pg/mm2, Rmax 29.0 pg/mm2, ka 931164.005 M-1s-1, kd 0.45 1/s) 6.32.

`CNC(=O)[C@H](Nc1ccc2c(c1)CNC2)c1cc(Cl)cc(C2CC2)c1`: the pKD by setting is: (PRVABC59, Concentration 10.0 uM, Immobilization level 10000.0 pg/mm2, Rmax 21.0 pg/mm2, ka 735105.2 M-1s-1, kd 0.212 1/s) 6.54; (PRVABC59, Concentration 10.0 uM, Immobilization level 12000.0 pg/mm2, Rmax 44.0 pg/mm2, ka 423211.762 M-1s-1, kd 0.126 1/s) 6.53; (PRVABC59, Concentration 10.0 uM, Immobilization level 13000.0 pg/mm2, Rmax 34.0 pg/mm2, ka 634638.949 M-1s-1, kd 0.171 1/s) 6.57.

The compound `O=C(Nc1ccc2c(n1)CNC2)c1cc(Cl)cc2[nH]ncc12` gave a pKD (PRVABC59, Concentration 10.0 uM, Immobilization level 3900.0 pg/mm2, Rmax 29.0 pg/mm2, ka 330423.124 M-1s-1, kd 0.318 1/s) of 6.02; a pKD (PRVABC59, Concentration 10.0 uM, Immobilization level 4900.0 pg/mm2, Rmax 43.0 pg/mm2, ka 188485.066 M-1s-1, kd 0.307 1/s) of 5.79; a negative-log KD (pKD) (PRVABC59, Concentration 10.0 uM, Immobilization level 5500.0 pg/mm2, Rmax 45.0 pg/mm2, ka 189855.655 M-1s-1, kd 0.314 1/s) of 5.78; a pKD (PRVABC59, Concentration 10.0 uM, Immobilization level 10000.0 pg/mm2, Rmax 55.0 pg/mm2, ka 105317.175 M-1s-1, kd 0.527 1/s) of 5.3; a pKD (PRVABC59, Concentration 10.0 uM, Immobilization level 12000.0 pg/mm2, Rmax 96.0 pg/mm2, ka 37343.204 M-1s-1, kd 0.288 1/s) of 5.11; a pKD (PRVABC59, Concentration 10.0 uM, Immobilization level 13000.0 pg/mm2, Rmax 49.0 pg/mm2, ka 130791.962 M-1s-1, kd 0.347 1/s) of 5.58.

Consider `CCc1nc2c(C(=O)Nc3ccc4c(c3)CNC4)cc(Br)cc2[nH]1`, for which the pKD is, setting by setting: (PRVABC59, Concentration 10.0 uM, Immobilization level 10000.0 pg/mm2, Rmax 30.0 pg/mm2, ka 310193.647 M-1s-1, kd 0.373 1/s) 5.92; (PRVABC59, Concentration 10.0 uM, Immobilization level 12000.0 pg/mm2, Rmax 36.0 pg/mm2, ka 171120.142 M-1s-1, kd 0.256 1/s) 5.83; (PRVABC59, Concentration 10.0 uM, Immobilization level 13000.0 pg/mm2, Rmax 31.0 pg/mm2, ka 250565.843 M-1s-1, kd 0.327 1/s) 5.88.

The compound `O=C(Nc1ccc2c(c1)[C@H]1CC[C@H]2N1)c1cc(Cl)cc2[nH]ncc12` registered a pKD (PRVABC59, Concentration 10.0 uM, Immobilization level 3900.0 pg/mm2, Rmax 29.0 pg/mm2, ka 207440.056 M-1s-1, kd 1.881 1/s) of 5.04; a pKD (PRVABC59, Concentration 10.0 uM, Immobilization level 4900.0 pg/mm2, Rmax 21.0 pg/mm2, ka 356637.156 M-1s-1, kd 1.239 1/s) of 5.46; a pKD (PRVABC59, Concentration 10.0 uM, Immobilization level 5500.0 pg/mm2, Rmax 38.0 pg/mm2, ka 209576.876 M-1s-1, kd 1.619 1/s) of 5.11; a pKD (PRVABC59, Concentration 10.0 uM, Immobilization level 10000.0 pg/mm2, Rmax 35.0 pg/mm2, ka 240196.621 M-1s-1, kd 1.957 1/s) of 5.09; a pKD (PRVABC59, Concentration 10.0 uM, Immobilization level 12000.0 pg/mm2, Rmax 27.0 pg/mm2, ka 216801.208 M-1s-1, kd 1.112 1/s) of 5.29; a pKD (PRVABC59, Concentration 10.0 uM, Immobilization level 13000.0 pg/mm2, Rmax 42.0 pg/mm2, ka 287948.566 M-1s-1, kd 1.743 1/s) of 5.22.

For `O=C(Nc1cc(Cl)cc(C(=O)Nc2ccc3c(c2)CNC3)c1)OCc1ccccc1`, the pKD reads like this: (PRVABC59, Concentration 1.0 uM, Immobilization level 3900.0 pg/mm2, Rmax 38.0 pg/mm2, ka 196121.646 M-1s-1, kd 0.113 1/s) 6.24; (PRVABC59, Concentration 1.0 uM, Immobilization level 4900.0 pg/mm2, Rmax 45.0 pg/mm2, ka 144681.299 M-1s-1, kd 0.064 1/s) 6.35; (PRVABC59, Concentration 1.0 uM, Immobilization level 4900.0 pg/mm2, Rmax 45.0 pg/mm2, ka 172692.705 M-1s-1, kd 0.081 1/s) 6.33; (PRVABC59, Concentration 1.0 uM, Immobilization level 5500.0 pg/mm2, Rmax 49.0 pg/mm2, ka 194075.024 M-1s-1, kd 0.087 1/s) 6.35; (PRVABC59, Concentration 1.0 uM, Immobilization level 5500.0 pg/mm2, Rmax 54.0 pg/mm2, ka 112858.156 M-1s-1, kd 0.052 1/s) 6.33; (PRVABC59, Concentration 10.0 uM, Immobilization level 3900.0 pg/mm2, Rmax 44.0 pg/mm2, ka 164681.147 M-1s-1, kd 0.126 1/s) 6.12.

Turning to `O=C(Nc1ccc2c(c1)CNC2)c1cc(F)cc2[nH]nnc12`, the pKD by setting is: (PRVABC59, Concentration 10.0 uM, Immobilization level 10000.0 pg/mm2, Rmax 22.0 pg/mm2, ka 162374.237 M-1s-1, kd 0.724 1/s) 5.35; (PRVABC59, Concentration 10.0 uM, Immobilization level 12000.0 pg/mm2, Rmax 50.0 pg/mm2, ka 32556.979 M-1s-1, kd 0.41 1/s) 4.9; (PRVABC59, Concentration 10.0 uM, Immobilization level 13000.0 pg/mm2, Rmax 48.0 pg/mm2, ka 67317.145 M-1s-1, kd 0.674 1/s) 5.

With `N#C[C@H](Nc1ccc2c(c1)CNC2)c1cc(Cl)cc(C2CC2)c1`, the pKD by setting is: (PRVABC59, Concentration 10.0 uM, Immobilization level 10000.0 pg/mm2, Rmax 28.0 pg/mm2, ka 179746.524 M-1s-1, kd 1.36 1/s) 5.12; (PRVABC59, Concentration 10.0 uM, Immobilization level 12000.0 pg/mm2, Rmax 42.0 pg/mm2, ka 91353.604 M-1s-1, kd 0.386 1/s) 5.37; (PRVABC59, Concentration 10.0 uM, Immobilization level 13000.0 pg/mm2, Rmax 52.0 pg/mm2, ka 98756.182 M-1s-1, kd 0.944 1/s) 5.02.

The compound `Cc1cc(NC(=O)c2cc(Cl)cc3[nH]ncc23)ccc1N1CCNCC1` had a pKD (PRVABC59, Concentration 10.0 uM, Immobilization level 10000.0 pg/mm2, Rmax 68.0 pg/mm2, ka 142841.774 M-1s-1) of 4.45; a pKD (PRVABC59, Concentration 10.0 uM, Immobilization level 12000.0 pg/mm2, Rmax 26.0 pg/mm2, ka 204393.234 M-1s-1, kd 2.532 1/s) of 4.91; a pKD (PRVABC59, Concentration 10.0 uM, Immobilization level 13000.0 pg/mm2, Rmax 38.0 pg/mm2, ka 209487.853 M-1s-1, kd 3.706 1/s) of 4.75.

Consider `O=C(Nc1ccc2c(c1)CNC2)c1cc(Br)cc2ccccc12`, for which the pKD reads like this: (PRVABC59, Concentration 10.0 uM, Immobilization level 10000.0 pg/mm2, Rmax 20.0 pg/mm2, ka 1054680.734 M-1s-1, kd 0.691 1/s) 6.18; (PRVABC59, Concentration 10.0 uM, Immobilization level 12000.0 pg/mm2, Rmax 63.0 pg/mm2, ka 507441.603 M-1s-1, kd 0.463 1/s) 6.04; (PRVABC59, Concentration 10.0 uM, Immobilization level 13000.0 pg/mm2, Rmax 45.0 pg/mm2, ka 357590.388 M-1s-1, kd 0.673 1/s) 5.72.

For the compound `O=C(Nc1ccc2c(c1)CNC2)c1cc(Cl)cc2c1CCC2`, the pKD came to 5.36 (PRVABC59, Concentration 10.0 uM, Immobilization level 10000.0 pg/mm2, Rmax 25.0 pg/mm2, ka 106816.236 M-1s-1, kd 0.472 1/s); 5.14 (PRVABC59, Concentration 10.0 uM, Immobilization level 12000.0 pg/mm2, Rmax 64.0 pg/mm2, ka 30866.003 M-1s-1, kd 0.225 1/s); 5.32 (PRVABC59, Concentration 10.0 uM, Immobilization level 13000.0 pg/mm2, Rmax 31.0 pg/mm2, ka 79832.742 M-1s-1, kd 0.384 1/s).

On to `COCCNC(=O)[C@H](Nc1ccc2c(c1)CNC2)c1cc(Cl)cc(C2CC2)c1`, for which the pKD was 6.83 (PRVABC59, Concentration 10.0 uM, Immobilization level 10000.0 pg/mm2, Rmax 39.0 pg/mm2, ka 617826.514 M-1s-1, kd 0.092 1/s); 6.7 (PRVABC59, Concentration 10.0 uM, Immobilization level 12000.0 pg/mm2, Rmax 47.0 pg/mm2, ka 381252.779 M-1s-1, kd 0.077 1/s); 6.7 (PRVABC59, Concentration 10.0 uM, Immobilization level 13000.0 pg/mm2, Rmax 46.0 pg/mm2, ka 474021.576 M-1s-1, kd 0.094 1/s).

In the case of `COc1cc(Br)cc(C(=O)Nc2ccc3c(c2)CNC3)c1`, the pKD runs as follows: (PRVABC59, Concentration 10.0 uM, Immobilization level 3900.0 pg/mm2, Rmax 30.0 pg/mm2, ka 1022660.121 M-1s-1, kd 0.519 1/s) 6.29; (PRVABC59, Concentration 10.0 uM, Immobilization level 4900.0 pg/mm2, Rmax 37.0 pg/mm2, ka 628733.109 M-1s-1, kd 0.436 1/s) 6.16; (PRVABC59, Concentration 10.0 uM, Immobilization level 5500.0 pg/mm2, Rmax 32.0 pg/mm2, ka 715576.018 M-1s-1, kd 0.434 1/s) 6.22; (PRVABC59, Concentration 10.0 uM, Immobilization level 10000.0 pg/mm2, Rmax 31.0 pg/mm2, ka 878454.345 M-1s-1, kd 0.618 1/s) 6.15; (PRVABC59, Concentration 10.0 uM, Immobilization level 12000.0 pg/mm2, Rmax 51.0 pg/mm2, ka 505054.059 M-1s-1, kd 0.503 1/s) 6; (PRVABC59, Concentration 10.0 uM, Immobilization level 13000.0 pg/mm2, Rmax 45.0 pg/mm2, ka 775706.649 M-1s-1, kd 0.539 1/s) 6.16.

As to `Nc1cc(Cl)cc(C(=O)Nc2ccc3c(c2)CNC3)c1N`, the pKD (PRVABC59, Concentration 10.0 uM, Immobilization level 10000.0 pg/mm2, Rmax 26.0 pg/mm2, ka 624754.243 M-1s-1, kd 0.161 1/s) is 6.59; the pKD (PRVABC59, Concentration 10.0 uM, Immobilization level 12000.0 pg/mm2, Rmax 44.0 pg/mm2, ka 261141.936 M-1s-1, kd 1.029 1/s) came out at 5.4; the pKD (PRVABC59, Concentration 10.0 uM, Immobilization level 13000.0 pg/mm2, Rmax 23.0 pg/mm2, ka 816818.479 M-1s-1, kd 0.326 1/s) is 6.4.
